# Assay results published in the supplement of paper PMC11001985.
# Unmarked numbers belong to inactive results.
# Compound: C#CCNC(=O)CCSSCCC(=O)NCCc1ccc(C=O)c(C=O)c1
# Assay: lysine labeling ratio R10:1 (500 µM / 50 µM probe), SILAC-ABPP in living cells; higher = lower intrinsic lysine reactivity toward the probe, active = 2 or less
# Conditions: HeLa; probe concentrations 500 vs 50 µM
# Description: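 Living HeLa cells (SILAC light/heavy) in PBS at room temperature were labeled with 50 µM versus 500 µM of the lysine-reactive, reductant-cleavable probe OPA-S-S-alkyne (SILAC labeling time not stated). Probe-modified peptides were CuAAC-biotinylated, captured on neutravidin and eluted with DTT/IAA, then quantified by LC-MS/MS. R = median peptide ratio per lysine (500/50 µM), combined over 3 forward and 3 reverse SILAC replicates. Ratios are capped at 20; R < 2 = hyper-reactive.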
# Sequence of UniProt P56199 (P56199 whole entry): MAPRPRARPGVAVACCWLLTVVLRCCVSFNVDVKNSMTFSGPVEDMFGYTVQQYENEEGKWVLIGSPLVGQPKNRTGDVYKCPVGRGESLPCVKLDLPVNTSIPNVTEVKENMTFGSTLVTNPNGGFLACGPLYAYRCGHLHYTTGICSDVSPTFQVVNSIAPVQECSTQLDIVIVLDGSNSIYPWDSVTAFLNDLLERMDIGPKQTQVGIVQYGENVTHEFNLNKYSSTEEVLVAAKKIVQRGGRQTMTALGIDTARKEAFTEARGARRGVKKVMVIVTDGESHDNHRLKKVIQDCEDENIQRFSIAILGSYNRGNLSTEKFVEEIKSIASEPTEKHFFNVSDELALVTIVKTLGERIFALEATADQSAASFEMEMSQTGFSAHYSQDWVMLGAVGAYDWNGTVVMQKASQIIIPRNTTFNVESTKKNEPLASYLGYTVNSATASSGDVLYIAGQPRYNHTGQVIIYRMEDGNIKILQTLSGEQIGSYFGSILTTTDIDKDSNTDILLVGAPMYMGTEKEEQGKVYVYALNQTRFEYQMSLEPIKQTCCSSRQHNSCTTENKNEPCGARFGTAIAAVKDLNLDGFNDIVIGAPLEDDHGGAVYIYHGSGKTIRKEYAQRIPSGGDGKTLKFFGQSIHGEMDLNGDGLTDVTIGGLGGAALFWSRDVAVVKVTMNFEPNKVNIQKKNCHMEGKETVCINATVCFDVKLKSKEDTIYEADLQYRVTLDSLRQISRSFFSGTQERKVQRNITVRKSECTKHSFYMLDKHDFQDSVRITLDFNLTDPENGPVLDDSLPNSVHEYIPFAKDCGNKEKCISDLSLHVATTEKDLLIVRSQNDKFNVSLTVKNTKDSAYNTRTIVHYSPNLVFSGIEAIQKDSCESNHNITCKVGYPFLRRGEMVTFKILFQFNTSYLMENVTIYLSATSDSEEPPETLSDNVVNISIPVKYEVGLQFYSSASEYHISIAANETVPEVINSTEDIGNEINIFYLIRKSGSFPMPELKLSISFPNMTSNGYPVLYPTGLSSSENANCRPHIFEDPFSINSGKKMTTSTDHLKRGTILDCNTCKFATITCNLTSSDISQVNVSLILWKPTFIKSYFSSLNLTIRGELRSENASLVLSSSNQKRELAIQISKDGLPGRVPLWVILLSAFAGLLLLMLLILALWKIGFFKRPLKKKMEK
# Sequence of UniProt Q14247 (Q14247 whole entry): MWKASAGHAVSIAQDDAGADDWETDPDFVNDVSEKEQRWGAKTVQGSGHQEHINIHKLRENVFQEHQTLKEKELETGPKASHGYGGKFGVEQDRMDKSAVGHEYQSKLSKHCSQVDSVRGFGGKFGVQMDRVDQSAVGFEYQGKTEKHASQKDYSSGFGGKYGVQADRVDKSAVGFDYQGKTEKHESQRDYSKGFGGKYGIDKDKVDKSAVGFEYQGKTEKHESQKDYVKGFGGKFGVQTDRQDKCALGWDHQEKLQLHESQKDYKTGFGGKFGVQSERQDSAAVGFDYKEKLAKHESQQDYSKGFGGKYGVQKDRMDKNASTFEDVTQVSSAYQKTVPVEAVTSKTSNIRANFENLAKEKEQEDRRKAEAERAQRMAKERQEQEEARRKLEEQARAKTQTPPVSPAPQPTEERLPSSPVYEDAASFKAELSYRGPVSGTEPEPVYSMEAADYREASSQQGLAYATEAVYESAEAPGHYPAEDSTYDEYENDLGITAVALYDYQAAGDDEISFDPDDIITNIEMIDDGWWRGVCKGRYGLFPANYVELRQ
# Sequence of UniProt O75369 (O75369 whole entry): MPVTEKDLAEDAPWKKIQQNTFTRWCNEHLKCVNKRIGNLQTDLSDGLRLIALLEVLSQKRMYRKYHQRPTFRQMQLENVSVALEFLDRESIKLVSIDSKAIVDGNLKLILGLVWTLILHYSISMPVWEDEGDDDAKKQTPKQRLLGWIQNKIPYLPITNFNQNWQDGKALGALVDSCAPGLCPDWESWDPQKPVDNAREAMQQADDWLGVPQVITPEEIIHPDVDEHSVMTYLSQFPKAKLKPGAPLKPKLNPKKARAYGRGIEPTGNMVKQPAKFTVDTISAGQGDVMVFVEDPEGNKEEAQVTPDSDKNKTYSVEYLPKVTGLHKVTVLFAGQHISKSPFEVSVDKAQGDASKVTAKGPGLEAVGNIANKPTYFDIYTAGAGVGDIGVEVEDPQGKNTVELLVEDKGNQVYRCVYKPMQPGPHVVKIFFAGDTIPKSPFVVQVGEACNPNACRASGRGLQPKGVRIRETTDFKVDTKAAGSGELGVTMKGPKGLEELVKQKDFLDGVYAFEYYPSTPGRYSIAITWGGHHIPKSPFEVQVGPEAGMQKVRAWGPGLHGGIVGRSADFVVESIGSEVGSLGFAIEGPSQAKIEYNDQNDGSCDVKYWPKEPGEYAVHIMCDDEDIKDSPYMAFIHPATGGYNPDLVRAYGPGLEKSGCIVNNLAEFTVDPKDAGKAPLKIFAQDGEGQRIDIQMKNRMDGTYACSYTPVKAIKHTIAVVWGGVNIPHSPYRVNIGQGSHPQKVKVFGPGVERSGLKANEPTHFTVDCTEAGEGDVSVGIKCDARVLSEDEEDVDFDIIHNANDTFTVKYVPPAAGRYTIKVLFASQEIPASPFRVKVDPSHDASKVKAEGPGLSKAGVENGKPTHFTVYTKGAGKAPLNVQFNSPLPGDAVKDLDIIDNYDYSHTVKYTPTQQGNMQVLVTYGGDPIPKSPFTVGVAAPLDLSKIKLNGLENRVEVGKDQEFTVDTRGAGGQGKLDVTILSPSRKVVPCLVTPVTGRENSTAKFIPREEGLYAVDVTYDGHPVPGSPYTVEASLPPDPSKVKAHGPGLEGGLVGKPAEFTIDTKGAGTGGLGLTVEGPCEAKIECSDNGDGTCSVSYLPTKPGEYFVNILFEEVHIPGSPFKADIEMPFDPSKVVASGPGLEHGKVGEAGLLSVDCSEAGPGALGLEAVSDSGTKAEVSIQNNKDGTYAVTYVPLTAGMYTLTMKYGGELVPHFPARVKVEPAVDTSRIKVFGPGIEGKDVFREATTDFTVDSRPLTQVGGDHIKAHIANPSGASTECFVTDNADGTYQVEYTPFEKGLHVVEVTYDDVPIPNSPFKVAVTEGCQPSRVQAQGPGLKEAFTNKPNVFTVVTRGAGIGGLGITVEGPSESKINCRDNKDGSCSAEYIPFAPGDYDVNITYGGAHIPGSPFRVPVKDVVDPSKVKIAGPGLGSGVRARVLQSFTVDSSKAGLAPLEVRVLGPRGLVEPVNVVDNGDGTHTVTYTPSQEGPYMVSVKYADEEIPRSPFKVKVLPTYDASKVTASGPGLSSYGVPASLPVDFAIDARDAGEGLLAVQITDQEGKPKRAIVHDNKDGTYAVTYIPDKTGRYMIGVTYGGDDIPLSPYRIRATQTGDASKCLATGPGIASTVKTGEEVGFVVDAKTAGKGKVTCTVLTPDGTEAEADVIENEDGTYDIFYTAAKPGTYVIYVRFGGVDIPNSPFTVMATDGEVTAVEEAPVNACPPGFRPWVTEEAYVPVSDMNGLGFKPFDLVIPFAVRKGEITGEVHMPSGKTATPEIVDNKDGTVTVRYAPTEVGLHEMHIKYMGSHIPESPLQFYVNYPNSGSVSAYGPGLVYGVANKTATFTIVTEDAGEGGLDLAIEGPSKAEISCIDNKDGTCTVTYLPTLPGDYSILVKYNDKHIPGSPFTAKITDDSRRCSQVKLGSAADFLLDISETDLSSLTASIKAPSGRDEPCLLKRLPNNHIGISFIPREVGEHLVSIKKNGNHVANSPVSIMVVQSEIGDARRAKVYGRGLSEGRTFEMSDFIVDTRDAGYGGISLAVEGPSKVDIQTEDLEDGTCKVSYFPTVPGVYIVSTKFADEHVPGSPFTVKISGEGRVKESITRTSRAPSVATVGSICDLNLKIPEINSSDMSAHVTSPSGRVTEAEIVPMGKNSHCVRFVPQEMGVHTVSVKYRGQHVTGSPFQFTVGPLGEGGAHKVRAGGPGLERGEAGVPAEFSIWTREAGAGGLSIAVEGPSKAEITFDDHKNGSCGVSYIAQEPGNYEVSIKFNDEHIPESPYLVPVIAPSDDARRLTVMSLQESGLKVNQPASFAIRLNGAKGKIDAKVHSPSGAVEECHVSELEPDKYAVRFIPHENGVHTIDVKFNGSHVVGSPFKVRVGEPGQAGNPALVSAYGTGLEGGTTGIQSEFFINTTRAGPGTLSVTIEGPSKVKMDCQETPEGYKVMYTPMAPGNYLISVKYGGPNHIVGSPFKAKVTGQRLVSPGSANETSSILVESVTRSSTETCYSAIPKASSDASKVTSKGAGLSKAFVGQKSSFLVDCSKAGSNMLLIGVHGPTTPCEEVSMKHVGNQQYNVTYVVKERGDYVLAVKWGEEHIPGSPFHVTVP
# Sequence of UniProt O43854 (O43854 whole entry): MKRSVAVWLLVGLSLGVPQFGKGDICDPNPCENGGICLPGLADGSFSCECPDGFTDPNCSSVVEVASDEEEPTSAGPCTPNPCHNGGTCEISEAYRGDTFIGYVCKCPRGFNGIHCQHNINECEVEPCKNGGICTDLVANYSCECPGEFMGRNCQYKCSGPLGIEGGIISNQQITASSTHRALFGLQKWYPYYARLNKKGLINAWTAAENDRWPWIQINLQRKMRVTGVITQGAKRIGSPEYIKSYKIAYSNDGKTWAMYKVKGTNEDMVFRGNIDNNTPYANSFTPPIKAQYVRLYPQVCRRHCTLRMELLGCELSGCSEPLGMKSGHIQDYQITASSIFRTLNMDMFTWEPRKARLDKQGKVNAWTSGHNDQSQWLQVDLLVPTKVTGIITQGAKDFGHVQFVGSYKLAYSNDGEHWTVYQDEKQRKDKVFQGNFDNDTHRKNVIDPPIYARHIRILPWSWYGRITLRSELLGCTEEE
# Sequence of UniProt Q9H8H3 (Q9H8H3 whole entry): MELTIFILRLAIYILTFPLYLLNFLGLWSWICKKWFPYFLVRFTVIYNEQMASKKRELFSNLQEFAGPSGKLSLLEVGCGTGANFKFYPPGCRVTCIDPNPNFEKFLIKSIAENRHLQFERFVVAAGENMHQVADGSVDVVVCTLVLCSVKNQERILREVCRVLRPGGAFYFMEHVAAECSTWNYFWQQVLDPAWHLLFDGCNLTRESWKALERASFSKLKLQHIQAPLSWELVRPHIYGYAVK
row,Target,lysine labeling ratio R10:1
1,FRAS1 (lysine site: K3209) (UniProt Q86XX4),2.67
2,EEF2 (lysine site: K598) (UniProt P13639),1.36 (active)
3,ITGB5 (lysine site: K170) (UniProt P18084),3.44
4,EDIL3 (lysine site: K426) (UniProt O43854),2.91
5,L1CAM (lysine site: K530) (UniProt P32004),7.51
6,VAPA (lysine site: K188) (UniProt Q9P0L0),1.99 (active)
7,TFRC (lysine site: K673) (UniProt P02786),3
8,METTL7A (lysine site: K210) (UniProt Q9H8H3),1.36 (active)
9,EPRS (lysine site: K435) (UniProt P07814),2.68
10,PSMA3 (lysine site: K65) (UniProt P25788),1.97 (active)
11,UniProt P62913 (lysine site: K178),3.2
12,SLC39A10 (lysine site: K317) (UniProt Q9ULF5),6.58
13,LDHB (lysine site: K156) (UniProt P07195),6.77
14,VASN (lysine site: K154) (UniProt Q6EMK4),1.64 (active)
15,MET (lysine site: K600) (UniProt P08581),1.67 (active)
16,NCL (lysine site: K467) (UniProt P19338),0.565 (active)
17,EEF2 (lysine site: K445) (UniProt P13639),2.7
18,EPCAM (lysine site: K155) (UniProt P16422),2.33
19,UniProt P14618 (lysine site: K367),3.33
20,ITGA1 (lysine site: K849) (UniProt P56199),0.921 (active)

row,Target,lysine labeling ratio R10:1
1,GANAB (lysine site: K191) (UniProt Q14697),4.19
2,HSPD1 (lysine site: K250) (UniProt P10809),2.65
3,UniProt Q8WXI7 (lysine site: K13228),11.9
4,UniProt Q15149 (lysine site: K1833),2.22
5,PLXNA2 (lysine site: K542) (UniProt O75051),1.9 (active)
6,UniProt Q7L592 (lysine site: K72),0.87 (active)
7,CTTN (lysine site: K184) (UniProt Q14247),1.5 (active)
8,HSPA5 (lysine site: K164) (UniProt P11021),0.987 (active)
9,PLXND1 (lysine site: K1182) (UniProt Q9Y4D7),0.824 (active)
10,PDCD6IP (lysine site: K303) (UniProt Q8WUM4),2.47
11,FLNB (lysine site: K1955) (UniProt O75369),1.23 (active)
12,UniProt P52803 (lysine site: K180),6.21
13,HNRNPA2B1 (lysine site: K173) (UniProt P22626),7.67
14,RPL5 (lysine site: K197) (UniProt P46777),1.37 (active)
15,GAPDH (lysine site: K5) (UniProt P04406),1.43 (active)
16,SPTAN1 (lysine site: K2404) (UniProt Q13813),1.94 (active)
17,UniProt P60228 (lysine site: K409),2.54
18,ITGA1 (lysine site: K81) (UniProt P56199),2.7
19,SPTBN1 (lysine site: K1684) (UniProt Q01082),1.83 (active)
20,DNAJA1 (lysine site: K144) (UniProt P31689),2.55
